The values that follow come from PubChem BioAssay AID1508607 (The Scripps Research Institute Molecular Screening Center, 2020).

About 20 (0.9%) of roughly 2,300 compounds were called active. Shown is part of a subset that was picked to be rich in actives. A number with no mark means an inactive call.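 Rule for the calls: active = mean percent activation across replicates above the counterscreen hit cutoff of 9.17%; inactive = the rest.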

In the test the target is Glucose-dependent insulinotropic receptor (Homo sapiens) (UniProt Q8TDV5). Briefly: GPR119 activators in beta-arrestin cells, confirmation, counter-screen for GPR151 activator project, cell-based, PathHunter beta-arrestin, luminescence, set 2 (AID 1508607).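 Note: 0% = median of sample wells and 100% = wells given EA reagent.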 Conditions: 90 min, at 11.2 µM, active compounds read high. On the technique in general: Counterscreens check selectivity or assay interference.
Glucose-dependent insulinotropic receptor (Homo sapiens), sequence (Q8TDV5 whole entry, looked up): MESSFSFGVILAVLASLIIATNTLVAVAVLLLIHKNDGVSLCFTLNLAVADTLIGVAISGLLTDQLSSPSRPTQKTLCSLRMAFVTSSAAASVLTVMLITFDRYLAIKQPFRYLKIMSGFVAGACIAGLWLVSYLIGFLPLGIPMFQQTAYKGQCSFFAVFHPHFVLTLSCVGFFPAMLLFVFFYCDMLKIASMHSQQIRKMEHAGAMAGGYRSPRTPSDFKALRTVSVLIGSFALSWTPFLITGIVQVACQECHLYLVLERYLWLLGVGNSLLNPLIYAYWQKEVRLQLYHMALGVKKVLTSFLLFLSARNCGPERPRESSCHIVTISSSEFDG
As for `CCSc1nnc(CSc2ncccn2)n1-c1ccccc1`, the activation is -3.02%.
`CC(=O)N1CCC(N(C(=S)Nc2cccc(Cl)c2C)C(C)C)CC1`: the activation was -0.07%.
As for `COc1ccccc1C(=O)COC(=O)C1(C)CC1(Cl)Cl` (stereo not drawn), the figure is 5.89%; as for `Cc1ccc(C)c(N2CCN(C(=O)c3ccc(S(=O)(=O)c4ccc(Br)cc4)c([N+](=O)[O-])c3)CC2)c1`, 4.42%.
Take `CCC(CC)C(=O)Nc1nnc(SCC(=O)Nc2cc(C(F)(F)F)ccc2Cl)s1`: the activation is 1.93%.
For `Cc1csc(CNC(=O)CC2C(=O)NCCN2Cc2ccc(F)cc2Cl)n1` (stereo not drawn), the activation was 3.99%.
Regarding `O=C(Nc1cc(C(F)(F)F)ccc1Cl)c1ccc(C(=O)C(=O)c2ccccc2)cc1`, the activation was 6.45%.
`O=[N+]([O-])c1c(Cl)cc(O)c2c1C1C=CCC1C(c1ccc(Cl)cc1Cl)N2` (stereo not drawn): the activation was 5.29%.
As to `CC(C)c1onc(C(=O)NC2CCCCC2)c1[N+](=O)[O-]`, the activation was -2.5%.
As for `COC(=O)C1=C(N)Oc2c(oc(CO)cc2=O)C1c1c(Cl)cccc1Cl` (stereo not drawn), the figure is 0.48%; as for `O=C(Cn1c(=O)oc2ccccc21)Nc1cccc(C(F)(F)F)c1`, 3.85%; as for `COc1ccc(N2CCN(c3ncnc4sc(C(=O)N5CCC(C(N)=O)(N6CCCCC6)CC5)c(C)c34)CC2)cc1`, 0.57%.
Take `CCn1cnc2sc(C(=O)Nc3ccc(Cl)c(Cl)c3)c(C)c2c1=O`: the activation was 0.88%.
As for `O=C(O)c1ccc(CN(Cc2ccc(Cl)cc2)C(=S)Nc2ccc(Oc3ccccc3)cc2)cc1`, the figure is -1.29%; as for `CCc1c(C)sc(NC(NC(=O)C(C)C)(C(F)(F)F)C(F)(F)F)c1C#N`, -0.12%.
For `Nc1ccc(C(=O)NCC2COc3ccccc3O2)cc1[N+](=O)[O-]` (stereo not drawn), the activation was 6.14%.
The same measure for `COc1ccc(-c2cc(-c3ccccc3)c(C#N)c(SC3CCCCC3O)n2)cc1` (stereo not drawn): 4.49%; for `O=C(c1ccccc1)N1N=C(c2ccccc2)CC1(O)C(F)(F)C(F)(F)F` (stereo not drawn): 4.17%; for `CCC(C(=O)N1CCOCC1)n1c2ccccc2c2cn[nH]c(=O)c21` (stereo not drawn): -3.25%.
As to `Cc1nccc2[nH]c(=O)c(C(=O)NC3CCN(Cc4ccccc4)CC3)cc12`, the activation was 0.02%.
As for `Fc1ccc(-c2cnc3ccc(NCCCN4CCOCC4)nn23)cc1Cl`, the figure is 2.09%.
Regarding `Clc1nc(NCc2ccccc2)c2ncn(-c3ccccc3)c2n1`, the activation is -3.84%.
On to `COc1ccc(-c2noc(CC(=O)NCCN3CCOCC3)n2)cc1`, for which the activation is 0.07%.
Turning to `COc1cc(C2CC(=O)N3CN(C4CCCCC4)CSC3=C2C#N)cc(OC)c1OC` (stereo not drawn), the activation was -2.01%.
Turning to `O=C(CN1C(=O)C(c2ccccc2)=NC12CCCC2)Nc1ccccc1`, the activation is -0.92%.
In the case of `O=C1[C@H]2[C@H]3[C@H](O)[C@H](O)C/C(=N\OCc4ccccc4)[C@H]3CC[C@H]2C(=O)N1C1CCCCC1`, the activation was -1.69%.
Turning to `COc1ccc(O)c(C2=Nc3ccccc3N=C(c3ccc([N+](=O)[O-])cc3)C2)c1`, the activation was -1.11%.
On to `Cc1cc(Nc2ccc(N3CCOCC3)cc2)nc(Nc2ccc(-n3ccnc3)cc2)n1`, for which the activation was 3.07%.
Take `Cc1cccc(Cn2c(=O)c3ccccc3n3nncc23)c1`: the activation was 3.36%.
`CCOC(=O)c1nnn(CC(=O)Nc2cccc(C)c2)c1C(=O)OCC`: the activation is 1.6%.
As for `CCc1ccccc1NC(=O)Cn1nnc(C(=O)OC)c1C(=O)OC`, the activation is 3.17%.
On to `Cc1cc(Nc2ccc3c(c2)OCO3)nc(Nc2ccc(N3CCOCC3)cc2)n1`, for which the activation was 1.65%.
With `Cc1ccc(/C=N/NC(=O)c2ccc(O)cc2O)cc1`, the activation is -2.17%.
In the case of `COc1ccc(S(=O)(=O)CCC(=O)N2CCc3ccccc32)cc1`, the activation is 1.93%.
Take `Cc1cc2c(cc1C)C(c1cc([N+](=O)[O-])ccc1Cl)CC(=O)N2` (stereo not drawn): the activation is 0.43%.
As for `COc1ccc(N2CCN(C(=O)c3ccc(SCc4ccccc4F)c([N+](=O)[O-])c3)CC2)cc1`, the activation was 0.52%.
As for `C(=N\Nc1nnnn1-c1cccc2ccccc12)/c1ccc2c(c1)OCO2`, the figure is 3.7%; as for `CCCCOc1ccc(C(=O)Nc2c3c(nn2-c2cccc(Cl)c2)CSC3)cc1`, 5.97%; as for `Cn1cc(SCC(=O)Nc2ccccc2C(F)(F)F)c2ccccc21`, 3.59%.
The same measure for `O=C(O)c1cc([N+](=O)[O-])ccc1C(=O)Nc1cccc2ccccc12`: -0.79%; for `CCC(=O)N1CCN(c2ccc(NC(=O)c3ccco3)cc2)CC1`: 0.71%.
Take `Cc1c(NC(=O)c2cc(F)cc(F)c2)c(=O)n(-c2ccccc2)n1C`: the activation was -3.89%.
As for `C=CCN1/C(=C\C=C2\C=Nc3ccc(Br)cc32)C=Cc2ccc(C)cc21`, the activation was 20.7% (active).
For the compound `CC1CC(C)CN(C(=O)Cn2cc(C=O)c3ccccc32)C1` (stereo not drawn), the activation is 0.05%.
As for `CCC(C)NC(=O)c1cc2c(=O)oc3ccccc3c2s1` (stereo not drawn), the figure is 4.04%; as for `COc1cc(Nc2ccnc(Nc3ccc(N4CCOCC4)cc3)n2)cc(OC)c1OC`, 7.31%; as for `CC(C)c1ccc(N=c2c([N+](=O)[O-])nn(-c3ccccc3)n2O)cc1`, 5.25%.
Regarding `COc1ccc(CCNc2ccnc(Nc3ccc(-n4ccnc4)cc3)n2)cc1`, the activation is 12.4% (active).
On to `Cc1ccc(OC(C)c2nc(-c3ccc(OCC(N)=O)cc3)no2)cc1C` (stereo not drawn), for which the activation is 8.62%.
The same measure for `O=C(Nc1ccccc1C(F)(F)F)c1cnn2c(C(F)(F)F)cc(-c3ccco3)nc12`: -0.72%; for `O=C(/C=C/c1ccccn1)NCCN1Cc2ccccc2OC(c2ccccc2)C1` (stereo not drawn): 1.44%.
As to `CCOc1ccccc1NC(=S)N(CCOC)C(C)c1ccccn1` (stereo not drawn), the activation is -1.68%.
With `N#CCCN1CCN(c2ccc(F)cc2[N+](=O)[O-])CC1`, the activation was 3.88%.
`N#C/C(=C/c1cc(Cl)ccc1Cl)c1nc2ccccc2c(=O)[nH]1`: the activation was -3.12%.
The same measure for `CC(C)(C)NC(=O)C1CCN(S(=O)(=O)c2ccc(Br)s2)CC1`: 3.94%; for `Cc1cc(Oc2nc3ccccn3c(=O)c2/C=C(\C#N)C(=O)N2CCCCC2)ccc1Cl`: -22.9%; for `CCCn1cc(SCC(=O)Nc2ccc(OC)cc2OC)c2ccccc21`: 4.73%.
The same measure for `O=S(=O)(NCCC12CC3CC(CC(C3)C1)C2)c1cccc2nsnc12`: 0.9%.
